Measured values reported in PubChem BioAssay (NCI).
Compounds without any hit were thinned out: in the full panel of roughly 83,000, 20% have a hit.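 Negative percent growth values reflect cell death: -40 means 40% of the cells present at the start died, and -100 means all died.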 The source made the active and inactive calls. Rule for the calls: active = growth percent below 10; inactive = the rest.

What was measured:
Experiment in all cases: NCI-60 one-dose screen, 48 h (100 = growth as untreated, 0 = no growth, -100 = all killed)
Conditions in all cases: 10 µM unless noted
NCI-H23 lung = tested on: NCI-H23 lung
NCI-H226 lung = tested on: NCI-H226 lung
NCI-H322M lung = tested on: NCI-H322M lung
HOP-62 NSCLC = tested on: HOP-62 NSCLC
NCI-H460 lung = tested on: NCI-H460 lung
NCI-H522 lung = tested on: NCI-H522 lung
A549/ATCC NSCLC = tested on: A549/ATCC NSCLC
786-0 renal = tested on: 786-0 renal
COLO 205 colon = tested on: COLO 205 colon
DU-145 prostate = tested on: DU-145 prostate
K-562 leukemia = tested on: K-562 leukemia
MALME-3M melanoma = tested on: MALME-3M melanoma
MDA-MB-231 breast = tested on: MDA-MB-231 breast
RXF 393 renal = tested on: RXF 393 renal
SF-268 CNS = tested on: SF-268 CNS
SF-295 CNS = tested on: SF-295 CNS
SF-539 CNS = tested on: SF-539 CNS
UACC-257 melanoma = tested on: UACC-257 melanoma
M14 melanoma = tested on: M14 melanoma
HOP-92 NSCLC = tested on: HOP-92 NSCLC

SMILES	growth (NCI-H23 lung)	growth (NCI-H226 lung)	growth (NCI-H322M lung)	growth (HOP-62 NSCLC)	growth (NCI-H460 lung)	growth (NCI-H522 lung)	growth (A549/ATCC NSCLC)	growth (786-0 renal)	growth (COLO 205 colon)	growth (DU-145 prostate)	growth (K-562 leukemia)	growth (MALME-3M melanoma)	growth (MDA-MB-231 breast)	growth (RXF 393 renal)	growth (SF-268 CNS)	growth (SF-295 CNS)	growth (SF-539 CNS)	growth (UACC-257 melanoma)	growth (M14 melanoma)	growth (HOP-92 NSCLC)
O=C(Nc1cccc([N+](=O)[O-])c1)c1ccc2ccccc2c1O	41.6% (inactive)	76.9% (inactive)	105% (inactive)	53% (inactive)	50.2% (inactive)	-8.09% (active)	68.1% (inactive)	40.4% (inactive)	110% (inactive)	79.3% (inactive)	45.6% (inactive)	20.5% (inactive)	82.2% (inactive)	37.5% (inactive)	71.7% (inactive)	57.1% (inactive)	55.2% (inactive)	14.5% (inactive)	49.8% (inactive)	
O=c1c2ccccc2sc2c(NCCN3CCOCC3)nc3ccccc3c12	68% (inactive)	59.2% (inactive)	104% (inactive)	52% (inactive)	27.3% (inactive)	63.1% (inactive)		48.5% (inactive)	21.9% (inactive)	56% (inactive)	-11.7% (active)	52.2% (inactive)	28.9% (inactive)	11.8% (inactive)	66.9% (inactive)	-7.24% (active)	47.3% (inactive)	79.8% (inactive)	5.59% (active)	24.8% (inactive)
C=C(C)[C@@H]1C/C=C(\COC(=O)[C@H](OC(C)=O)C(NC(=O)c2ccccc2)c2ccccc2)CC[C@H]2O[C@]2(C)CC/C=C(\C)CC1 (stereo not given in full)	73.7% [5 µM] (inactive)	81% [5 µM] (inactive)	71.6% [5 µM] (inactive)	75.3% [5 µM] (inactive)	64.2% [5 µM] (inactive)	57.3% [5 µM] (inactive)		65.7% [5 µM] (inactive)	92% [5 µM] (inactive)	86.6% [5 µM] (inactive)	14.7% [5 µM] (inactive)	86.3% [5 µM] (inactive)	65.2% [5 µM] (inactive)	107% [5 µM] (inactive)	78.9% [5 µM] (inactive)	73.7% [5 µM] (inactive)	81.1% [5 µM] (inactive)	97.5% [5 µM] (inactive)	34.3% [5 µM] (inactive)	13.3% [5 µM] (inactive)
O=C1c2ccccc2C(=O)c2c(NCCN=Cc3c(O)ccc4ccccc34)cccc21	92.9% (inactive)	91.7% (inactive)	91.4% (inactive)	47% (inactive)	88.7% (inactive)	84.7% (inactive)	19.9% (inactive)		85.3% (inactive)	51.7% (inactive)	77.7% (inactive)	113% (inactive)	84.4% (inactive)		82.3% (inactive)	65.1% (inactive)	91.4% (inactive)	-5.35% (active)	65.8% (inactive)	37.9% (inactive)
Clc1ccc2c(c1)nnn1c3ncccc3c(Br)c21	81.1% (inactive)	90.1% (inactive)	88.5% (inactive)	63.7% (inactive)	78.6% (inactive)	67.8% (inactive)		56.6% (inactive)	88.9% (inactive)	90.9% (inactive)	81.8% (inactive)	81.8% (inactive)	63.9% (inactive)	41.5% (inactive)	60.9% (inactive)	61.9% (inactive)	61.9% (inactive)	101% (inactive)	97.7% (inactive)	42.9% (inactive)
FC(F)(F)c1cccc([Si](F)(c2cccc(C(F)(F)F)c2)c2cccc(C(F)(F)F)c2)c1	43.4% (inactive)	70.3% (inactive)	91% (inactive)	90.2% (inactive)	73.9% (inactive)	53.2% (inactive)		50.5% (inactive)	102% (inactive)	94% (inactive)	62.2% (inactive)	106% (inactive)	80.4% (inactive)	87.6% (inactive)	84% (inactive)	69.2% (inactive)	101% (inactive)	81.3% (inactive)		16.1% (inactive)
COc1ccc2c(c1)/C(=C/c1c(-c3cc(OC)c(OC)c(OC)c3Br)nc3sccn13)C(=O)N2	101% (inactive)	86.1% (inactive)	88.9% (inactive)	59.2% (inactive)	111% (inactive)	68.1% (inactive)	101% (inactive)	93.4% (inactive)	117% (inactive)	114% (inactive)	76% (inactive)	62.1% (inactive)	81.4% (inactive)	118% (inactive)	116% (inactive)	105% (inactive)	95.3% (inactive)	110% (inactive)	115% (inactive)	
O=C(Nc1cccc([N+](=O)[O-])c1)Nc1cccc([N+](=O)[O-])c1	28.3% (inactive)	53% (inactive)	68% (inactive)	88.2% (inactive)	35.2% (inactive)	10.1% (inactive)	60.5% (inactive)	71.7% (inactive)	59.1% (inactive)	42.2% (inactive)	15.3% (inactive)	66.9% (inactive)	88.1% (inactive)	99.4% (inactive)	82.6% (inactive)	34.6% (inactive)	74.9% (inactive)	68.1% (inactive)	44.6% (inactive)	
CC1=C2C(=C[C@@](C)(CO)[C@@H]2OC(=O)N(C)CCN(C)C(=O)OC(C)(C)C)C(=O)[C@](C)(O)C12CC2	11.8% (inactive)	106% (inactive)	59.7% (inactive)	9.97% (active)	3.77% (active)	57.7% (inactive)	10.4% (inactive)	65.1% (inactive)	40.1% (inactive)	8.82% (active)		67.3% (inactive)	48% (inactive)	-57.3% (active)	4.84% (active)	5.06% (active)	57.9% (inactive)	100% (inactive)	54.8% (inactive)	
COc1ccc(C[C@H](N)C(=O)N[C@@H]2[C@@H](CO)OC(n3cnc4c(N(C)C)ncnc43)[C@@H]2O)cc1 (stereo not given in full)	-39.4% (active)	-65.2% (active)	-65.2% (active)	-57.8% (active)	-67% (active)	-68.7% (active)	-57.9% (active)	-87.6% (active)	-63.2% (active)	-7.63% (active)	-11.4% (active)	-78.1% (active)	-10.1% (active)	-86.6% (active)	-42.5% (active)	-43% (active)	-42.9% (active)	-64.7% (active)	-85.5% (active)	
N#Cc1c2c(c(N)[nH]c1=O)C(=O)NC2(O)c1ccccc1 (stereo not given)	98.8% (inactive)	99.2% (inactive)	103% (inactive)	104% (inactive)	118% (inactive)	85.1% (inactive)	97.1% (inactive)	104% (inactive)	107% (inactive)	105% (inactive)	98.7% (inactive)	87.1% (inactive)	112% (inactive)	103% (inactive)	105% (inactive)	100% (inactive)	104% (inactive)	96.7% (inactive)	100% (inactive)	
CCn1c(C)nc([N+](=O)[O-])c1Sc1nc(N)nc2nc[nH]c12	28.8% (inactive)	44.3% (inactive)	50.9% (inactive)	24.9% (inactive)	10.7% (inactive)	42.6% (inactive)		24.6% (inactive)	67.9% (inactive)	24.4% (inactive)	17.3% (inactive)	53.2% (inactive)	42.3% (inactive)	36% (inactive)	31.3% (inactive)	23.8% (inactive)	26.7% (inactive)	39.7% (inactive)	8.02% (active)	
O=c1c2ccccc2sc2c(N3CCCC3)nc3ccccc3c12	88.7% (inactive)	81.3% (inactive)	110% (inactive)	97.7% (inactive)		100% (inactive)	103% (inactive)	102% (inactive)	116% (inactive)	99% (inactive)	86.5% (inactive)	136% (inactive)	90.5% (inactive)	103% (inactive)	98.9% (inactive)	115% (inactive)	102% (inactive)	106% (inactive)	114% (inactive)	70.8% (inactive)
Nc1nc(Cl)cc(NCc2ccc(CNc3cc(Cl)nc(N)n3)cc2)n1	75.7% (inactive)	70.8% (inactive)	102% (inactive)	48.8% (inactive)		49.8% (inactive)	87.2% (inactive)	101% (inactive)	103% (inactive)	96.4% (inactive)	47.8% (inactive)	182% (inactive)	83.1% (inactive)	90.9% (inactive)	98.2% (inactive)	105% (inactive)	87.3% (inactive)	96% (inactive)	133% (inactive)	92.9% (inactive)
O=C(c1ccccc1)[C@H]1[C@@H]2CCCN2[C@]2(C(=O)Nc3ccc(F)cc32)[C@]12C(=O)Nc1ccccc12	93.3% (inactive)	79.3% (inactive)	97% (inactive)	86.8% (inactive)	93.6% (inactive)	73.5% (inactive)	75.2% (inactive)	87.7% (inactive)	93.8% (inactive)	94% (inactive)		125% (inactive)	75.5% (inactive)	81.9% (inactive)	90.2% (inactive)	97.6% (inactive)	90.1% (inactive)	83.3% (inactive)	85.2% (inactive)	
CC[C@H]1[C@@H]2C=C[C@@H]3[C@H]4C/C=C\C(=O)NCCC[C@@H]5NC(=O)/C(=C(O)/C=C/[C@@H]4C[C@@H]3[C@H]2C[C@H]1C)C5=O	51% (inactive)	1.14% (active)	35.7% (inactive)	-49.9% (active)	-51.2% (active)	67.7% (inactive)	36.8% (inactive)	-80.9% (active)	66% (inactive)	-94% (active)		-6.22% (active)	-2.91% (active)	-86.1% (active)	-55.5% (active)	-53.2% (active)	-20.8% (active)	23.4% (inactive)	-10.9% (active)	
COc1ccc(-c2nnc(SCC(=O)Nc3ccc(C(=O)/C=C/c4ccc(Cl)cc4)cc3)o2)cc1OC	79% (inactive)	85.7% (inactive)	87.4% (inactive)	71.8% (inactive)		16.7% (inactive)	90.7% (inactive)	70.8% (inactive)	116% (inactive)	78.9% (inactive)	52% (inactive)	5.79% (active)	76.3% (inactive)	95.9% (inactive)	82.2% (inactive)	80.4% (inactive)	54.5% (inactive)	91.4% (inactive)	81.7% (inactive)	29.7% (inactive)
COc1ccc(-c2nn(-c3ccc(NC(=O)Nc4ccc(Cl)c(Cl)c4)cc3)cc2-c2ccncc2)cc1Cl	6.03% (active)	6.82% (active)	47.2% (inactive)	20.7% (inactive)		0.622% (active)	15% (inactive)	2.7% (active)	-47.7% (active)	28.6% (inactive)	11.6% (inactive)	16% (inactive)	0.693% (active)	-55.7% (active)	31.1% (inactive)	1.08% (active)	15.7% (inactive)	11.9% (inactive)	6.66% (active)	-17% (active)
Clc1ccc2c(NCCNc3nc(Cl)nc4ccccc34)ccnc2c1	-61.7% (active)	-80% (active)	-26.4% (active)	-68.6% (active)	-65.4% (active)	-84.6% (active)	-88% (active)	-94.1% (active)	-85.8% (active)	-3.33% (active)		-87.3% (active)	-87.8% (active)	-77.2% (active)	-58.1% (active)	-76.7% (active)	-84% (active)	91.1% (inactive)	-89.1% (active)	
CC(C)C1(C(C)C)NC(=O)NC1=O	99.2% (inactive)	102% (inactive)	119% (inactive)	96.6% (inactive)		94.8% (inactive)	101% (inactive)	101% (inactive)	117% (inactive)	93.7% (inactive)	108% (inactive)	163% (inactive)	109% (inactive)	107% (inactive)	94% (inactive)	99.4% (inactive)	91.6% (inactive)	106% (inactive)		93.2% (inactive)
COc1cc(CN(c2ccc(Cl)cc2)C2OC(=O)c3ccccc32)cc(OC)c1OC (stereo not given)	77.2% (inactive)	78.9% (inactive)	88.8% (inactive)	44.8% (inactive)		35% (inactive)	39.7% (inactive)	71% (inactive)	61.9% (inactive)	83.7% (inactive)	15.8% (inactive)	64.3% (inactive)	67.1% (inactive)	82.7% (inactive)	67.8% (inactive)	71.5% (inactive)	60.2% (inactive)	74.7% (inactive)	34.8% (inactive)	69.1% (inactive)
O=c1c2ccccc2sc2c(NCCCNCCO)nc3ccccc3c12	50% (inactive)	44.4% (inactive)	65.8% (inactive)	36.5% (inactive)	-33.5% (active)	20.9% (inactive)	25.9% (inactive)	41.3% (inactive)	-78.9% (active)	16.5% (inactive)	-39.5% (active)	-55.3% (active)	-10.6% (active)	14.2% (inactive)	37.5% (inactive)	-3.85% (active)	54.7% (inactive)	64% (inactive)	-61.8% (active)	
